Laboratory results: publication PMC11006913
Positions count from the first letter of the chain named.

Experiments:
Test in all cases: PBM; 200 nM protein, PBS
Conditions in all cases: dsDNA, one strand shown
NKX2-4 [1] = molecular target: T1, NKX2-4 (Homo sapiens, UniProt Q9H2Z4 175-261, P217L)
T1 sequence: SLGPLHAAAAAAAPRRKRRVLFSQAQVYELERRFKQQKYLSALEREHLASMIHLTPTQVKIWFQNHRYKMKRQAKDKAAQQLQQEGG

NKX2-4 [2] = molecular target: T2, NKX2-4 (Homo sapiens, UniProt Q9H2Z4 175-261, T231S)
T2 sequence: T1 sequence with L43P, T57S

NKX2-4 [3] = molecular target: T3, NKX2-4 (Homo sapiens, UniProt Q9H2Z4 175-261)
T3 sequence: T1 sequence with L43P

NKX2-4 [4] = molecular target: T4, NKX2-4 (Homo sapiens, UniProt Q9H2Z4 175-261, R246Q)
T4 sequence: T1 sequence with L43P, R72Q

Sequence	binding signal (NKX2-4 [1])	binding signal (NKX2-4 [2])	binding signal (NKX2-4 [3])	binding signal (NKX2-4 [4])
CGTTTGGC	9.62 upbm affinity estimate (log intensity, higher = more binding, comparable within an allelic series)	9.4 upbm affinity estimate (log intensity, higher = more binding, comparable within an allelic series)	9.47 upbm affinity estimate (log intensity, higher = more binding, comparable within an allelic series)	9.6 upbm affinity estimate (log intensity, higher = more binding, comparable within an allelic series)
ATTTAGTG	11.4 upbm affinity estimate (log intensity, higher = more binding, comparable within an allelic series)	11.6 upbm affinity estimate (log intensity, higher = more binding, comparable within an allelic series)	11.4 upbm affinity estimate (log intensity, higher = more binding, comparable within an allelic series)	11.5 upbm affinity estimate (log intensity, higher = more binding, comparable within an allelic series)
ATACTTCA	12.4 upbm affinity estimate (log intensity, higher = more binding, comparable within an allelic series)	12.8 upbm affinity estimate (log intensity, higher = more binding, comparable within an allelic series)	12.3 upbm affinity estimate (log intensity, higher = more binding, comparable within an allelic series)	12.8 upbm affinity estimate (log intensity, higher = more binding, comparable within an allelic series)
GGCAGTCA	10.1 upbm affinity estimate (log intensity, higher = more binding, comparable within an allelic series)	10 upbm affinity estimate (log intensity, higher = more binding, comparable within an allelic series)	9.98 upbm affinity estimate (log intensity, higher = more binding, comparable within an allelic series)	10.1 upbm affinity estimate (log intensity, higher = more binding, comparable within an allelic series)
CCTGCGCG	9.34 upbm affinity estimate (log intensity, higher = more binding, comparable within an allelic series)	9.28 upbm affinity estimate (log intensity, higher = more binding, comparable within an allelic series)	9.35 upbm affinity estimate (log intensity, higher = more binding, comparable within an allelic series)	9.37 upbm affinity estimate (log intensity, higher = more binding, comparable within an allelic series)
CACGCACG	9.72 upbm affinity estimate (log intensity, higher = more binding, comparable within an allelic series)	9.75 upbm affinity estimate (log intensity, higher = more binding, comparable within an allelic series)	9.72 upbm affinity estimate (log intensity, higher = more binding, comparable within an allelic series)	9.75 upbm affinity estimate (log intensity, higher = more binding, comparable within an allelic series)
CTTGAGGA	11.9 upbm affinity estimate (log intensity, higher = more binding, comparable within an allelic series)	12.3 upbm affinity estimate (log intensity, higher = more binding, comparable within an allelic series)	11.8 upbm affinity estimate (log intensity, higher = more binding, comparable within an allelic series)	12.2 upbm affinity estimate (log intensity, higher = more binding, comparable within an allelic series)
TACTTCAA	12.5 upbm affinity estimate (log intensity, higher = more binding, comparable within an allelic series)	12.9 upbm affinity estimate (log intensity, higher = more binding, comparable within an allelic series)	12.4 upbm affinity estimate (log intensity, higher = more binding, comparable within an allelic series)	13 upbm affinity estimate (log intensity, higher = more binding, comparable within an allelic series)
CTGCGTCC	9.76 upbm affinity estimate (log intensity, higher = more binding, comparable within an allelic series)	9.72 upbm affinity estimate (log intensity, higher = more binding, comparable within an allelic series)	9.74 upbm affinity estimate (log intensity, higher = more binding, comparable within an allelic series)	9.78 upbm affinity estimate (log intensity, higher = more binding, comparable within an allelic series)
CGCACGCG	9.51 upbm affinity estimate (log intensity, higher = more binding, comparable within an allelic series)	9.45 upbm affinity estimate (log intensity, higher = more binding, comparable within an allelic series)	9.53 upbm affinity estimate (log intensity, higher = more binding, comparable within an allelic series)	9.45 upbm affinity estimate (log intensity, higher = more binding, comparable within an allelic series)
AAAGAGGC	11.7 upbm affinity estimate (log intensity, higher = more binding, comparable within an allelic series)	11.9 upbm affinity estimate (log intensity, higher = more binding, comparable within an allelic series)	11.6 upbm affinity estimate (log intensity, higher = more binding, comparable within an allelic series)	11.9 upbm affinity estimate (log intensity, higher = more binding, comparable within an allelic series)
ATCCCTCC	9.86 upbm affinity estimate (log intensity, higher = more binding, comparable within an allelic series)	9.87 upbm affinity estimate (log intensity, higher = more binding, comparable within an allelic series)	9.86 upbm affinity estimate (log intensity, higher = more binding, comparable within an allelic series)	9.77 upbm affinity estimate (log intensity, higher = more binding, comparable within an allelic series)
GCTATAGC	9.92 upbm affinity estimate (log intensity, higher = more binding, comparable within an allelic series)	9.98 upbm affinity estimate (log intensity, higher = more binding, comparable within an allelic series)	9.84 upbm affinity estimate (log intensity, higher = more binding, comparable within an allelic series)	9.91 upbm affinity estimate (log intensity, higher = more binding, comparable within an allelic series)
CTGCGCAG	9.75 upbm affinity estimate (log intensity, higher = more binding, comparable within an allelic series)	9.81 upbm affinity estimate (log intensity, higher = more binding, comparable within an allelic series)	9.75 upbm affinity estimate (log intensity, higher = more binding, comparable within an allelic series)	9.93 upbm affinity estimate (log intensity, higher = more binding, comparable within an allelic series)
ACCGTTAC	9.89 upbm affinity estimate (log intensity, higher = more binding, comparable within an allelic series)	9.95 upbm affinity estimate (log intensity, higher = more binding, comparable within an allelic series)	9.88 upbm affinity estimate (log intensity, higher = more binding, comparable within an allelic series)	9.92 upbm affinity estimate (log intensity, higher = more binding, comparable within an allelic series)
GAGTGCCA	12.1 upbm affinity estimate (log intensity, higher = more binding, comparable within an allelic series)	12.3 upbm affinity estimate (log intensity, higher = more binding, comparable within an allelic series)	11.9 upbm affinity estimate (log intensity, higher = more binding, comparable within an allelic series)	12.4 upbm affinity estimate (log intensity, higher = more binding, comparable within an allelic series)
AACGCTGG	9.65 upbm affinity estimate (log intensity, higher = more binding, comparable within an allelic series)	9.71 upbm affinity estimate (log intensity, higher = more binding, comparable within an allelic series)	9.67 upbm affinity estimate (log intensity, higher = more binding, comparable within an allelic series)	9.82 upbm affinity estimate (log intensity, higher = more binding, comparable within an allelic series)
ACATGCAG	9.48 upbm affinity estimate (log intensity, higher = more binding, comparable within an allelic series)	9.63 upbm affinity estimate (log intensity, higher = more binding, comparable within an allelic series)	9.52 upbm affinity estimate (log intensity, higher = more binding, comparable within an allelic series)	9.48 upbm affinity estimate (log intensity, higher = more binding, comparable within an allelic series)
ATGAGTGG	12.4 upbm affinity estimate (log intensity, higher = more binding, comparable within an allelic series)	12.8 upbm affinity estimate (log intensity, higher = more binding, comparable within an allelic series)	12.3 upbm affinity estimate (log intensity, higher = more binding, comparable within an allelic series)	12.8 upbm affinity estimate (log intensity, higher = more binding, comparable within an allelic series)
AAAGCACT	11.7 upbm affinity estimate (log intensity, higher = more binding, comparable within an allelic series)	11.9 upbm affinity estimate (log intensity, higher = more binding, comparable within an allelic series)	11.6 upbm affinity estimate (log intensity, higher = more binding, comparable within an allelic series)	11.9 upbm affinity estimate (log intensity, higher = more binding, comparable within an allelic series)
GCGAGCCA	9.74 upbm affinity estimate (log intensity, higher = more binding, comparable within an allelic series)	9.69 upbm affinity estimate (log intensity, higher = more binding, comparable within an allelic series)	9.69 upbm affinity estimate (log intensity, higher = more binding, comparable within an allelic series)	9.76 upbm affinity estimate (log intensity, higher = more binding, comparable within an allelic series)
AGTGCTTA	12 upbm affinity estimate (log intensity, higher = more binding, comparable within an allelic series)	12.2 upbm affinity estimate (log intensity, higher = more binding, comparable within an allelic series)	11.9 upbm affinity estimate (log intensity, higher = more binding, comparable within an allelic series)	12.2 upbm affinity estimate (log intensity, higher = more binding, comparable within an allelic series)
TCCGGACA	9.56 upbm affinity estimate (log intensity, higher = more binding, comparable within an allelic series)	9.6 upbm affinity estimate (log intensity, higher = more binding, comparable within an allelic series)	9.6 upbm affinity estimate (log intensity, higher = more binding, comparable within an allelic series)	9.66 upbm affinity estimate (log intensity, higher = more binding, comparable within an allelic series)
CAGGCATG	9.76 upbm affinity estimate (log intensity, higher = more binding, comparable within an allelic series)	9.76 upbm affinity estimate (log intensity, higher = more binding, comparable within an allelic series)	9.66 upbm affinity estimate (log intensity, higher = more binding, comparable within an allelic series)	9.82 upbm affinity estimate (log intensity, higher = more binding, comparable within an allelic series)
GCTGTGCA	9.63 upbm affinity estimate (log intensity, higher = more binding, comparable within an allelic series)	9.66 upbm affinity estimate (log intensity, higher = more binding, comparable within an allelic series)	9.61 upbm affinity estimate (log intensity, higher = more binding, comparable within an allelic series)	9.6 upbm affinity estimate (log intensity, higher = more binding, comparable within an allelic series)
GTCCCACA	9.65 upbm affinity estimate (log intensity, higher = more binding, comparable within an allelic series)	9.69 upbm affinity estimate (log intensity, higher = more binding, comparable within an allelic series)	9.67 upbm affinity estimate (log intensity, higher = more binding, comparable within an allelic series)	9.68 upbm affinity estimate (log intensity, higher = more binding, comparable within an allelic series)
CAAACCCG	9.56 upbm affinity estimate (log intensity, higher = more binding, comparable within an allelic series)	9.55 upbm affinity estimate (log intensity, higher = more binding, comparable within an allelic series)	9.55 upbm affinity estimate (log intensity, higher = more binding, comparable within an allelic series)	9.6 upbm affinity estimate (log intensity, higher = more binding, comparable within an allelic series)
AACGCCAG	9.74 upbm affinity estimate (log intensity, higher = more binding, comparable within an allelic series)	9.82 upbm affinity estimate (log intensity, higher = more binding, comparable within an allelic series)	9.78 upbm affinity estimate (log intensity, higher = more binding, comparable within an allelic series)	9.89 upbm affinity estimate (log intensity, higher = more binding, comparable within an allelic series)
GAACTGGC	9.51 upbm affinity estimate (log intensity, higher = more binding, comparable within an allelic series)	9.49 upbm affinity estimate (log intensity, higher = more binding, comparable within an allelic series)	9.54 upbm affinity estimate (log intensity, higher = more binding, comparable within an allelic series)	9.65 upbm affinity estimate (log intensity, higher = more binding, comparable within an allelic series)
CCCAGACG	9.29 upbm affinity estimate (log intensity, higher = more binding, comparable within an allelic series)	9.36 upbm affinity estimate (log intensity, higher = more binding, comparable within an allelic series)	9.37 upbm affinity estimate (log intensity, higher = more binding, comparable within an allelic series)	9.46 upbm affinity estimate (log intensity, higher = more binding, comparable within an allelic series)
